Screens as filed in PubChem.
Shown is part of a subset that was picked to be rich in hits.
IDE exosite FP – insulin-degrading enzyme (human) exo-site inhibition; AID 1259349; P14735; actives 6.3% (n = 17,000); z-score at 20 µM; purified IDE, FL-6b probe fluorescence polarization; hits give low values;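 active = z-score of -3 or lower, meaning strong loss of probe binding signal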;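 note: His-tagged human IDE residues 42-1019 made in E. coli with 30 nM FL-6b probe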
The depositor's hits bear a star; ! = not active in a repeat.

SMILES | IDE exosite FP
O=C(C1CCC1)N1C[C@@H]2N[C@H](C1)C2c1ccc(-c2cccc(F)c2)cc1 (stereo not given in full) | 1
O=C1CN(S(=O)(=O)Cc2ccccc2)C[C@H]2[C@H](c3ccc(C#Cc4ccccc4)cc3)[C@H](CO)N12 | -1.5
O=C(Nc1ccc(F)cc1)N1CC(=O)N2[C@H](CO)[C@@H](c3ccc(-c4ccccc4)cc3)[C@H]2C1 | 1.6
CN1C(=O)c2cc(NC(=O)Nc3ccccc3Cl)ccc2OC[C@@H]2O[C@H](CC(=O)NCCCN3CCOCC3)CC[C@@H]21 | -4.7*
O=C(Nc1ccccc1)N1CCCCN2[C@@H](CO)[C@H](c3ccc(C#Cc4cccnc4)cc3)[C@@H]2C1 | -5.3*
COc1ccc(-c2ccc([C@@H]3[C@H]4CN(C(=O)C5CC5)CC(=O)N4[C@H]3CO)cc2)cc1 | -2.4
C/C=C/c1ccc([C@H]2[C@@H](CO)N(C(C)=O)[C@@H]2CN(CCOC)C(C)=O)cc1 | 1.7
O=C(NC1CCCC1)N1CC(=O)N2[C@H](C1)[C@@H](c1ccc(-c3cccnc3)cc1)[C@@H]2CO | -5.8*
COCC(=O)N1CCCCN2[C@H](CO)[C@@H](c3ccc(C#Cc4ccc(OC)cc4)cc3)[C@H]2C1 | 1.7
C/C=C/c1ccc([C@H]2[C@H]3CN(C(=O)Nc4ccc(OC)cc4)CC(=O)N3[C@H]2CO)cc1 | -5.1*
CN(C)CC(=O)N1[C@H](C#N)[C@@H](c2ccc(-c3ccccc3F)cc2)[C@@H]1CO | -2.6
COCC(=O)N1CCCCN2[C@H](CO)[C@H](c3ccc(C#Cc4ccc(OC)cc4)cc3)[C@@H]2C1 | -8.5*
O=C(Nc1ccccc1)N1CCCCN2[C@H](C1)[C@H](c1ccc(C#Cc3cccnc3)cc1)[C@@H]2CO | 2.2
CCCNC(=O)N1CC(=O)N2[C@H](C1)[C@@H](c1ccc(C#Cc3cccc(F)c3)cc1)[C@@H]2CO | -3
O=C(c1ccc(F)cc1)N1C[C@@H]2N[C@H](C1)C2c1ccc(/C=C/c2ccccc2)cc1 (stereo not given in full) | -4.6*!
Cc1ccccc1-c1ccc([C@@H]2[C@@H](CO)N3C(=O)CN(C(=O)Nc4cccc(F)c4)C[C@H]23)cc1 | -2.1
O=C1N[C@H](c2ccccc2)COCc2cn(nn2)CC[C@@H]1Cc1ccc(C(F)(F)F)cc1 | 0.96
OC[C@@H]1[C@H](c2ccc(-c3ccccc3)cc2)[C@H]2CN(Cc3cncnc3)CCCCN12 | 0.12
CCS(=O)(=O)N1CC(=O)N2[C@H](CO)[C@@H](c3ccc(-c4ccc(C)cc4)cc3)[C@H]2C1 | 0.093
CO[C@H](CN(C)C(=O)C1CCOCC1)[C@H](C)CN(C(=O)Nc1ccc(C(F)(F)F)cc1)[C@H](C)CO | 2.2
C[C@@H]1COCc2cnnn2CC[C@@H](Cc2ccccc2)C(=O)N1 | 1.2
CO[C@H]1CN(C)C(=O)c2cc(NC(C)=O)ccc2OC[C@H](C)N(Cc2ccncc2)C[C@@H]1C | 0.96
CCNC[C@@H]1[C@H](c2ccc(-c3ccc(F)cc3)cc2)[C@H](CO)N1S(C)(=O)=O | 5.1
CCC(=O)N1[C@H](CO)[C@H]2c3ccccc3N(C(=O)Nc3ccc(Cl)cc3)C[C@H]21 | -0.85
CC(C)NC(=O)N1CCCCN2[C@H](CO)[C@@H](c3ccc(Br)cc3)[C@@H]2C1 | 1.7
SMILES | IDE exosite FP
O=C(C1CC1)N1CCCCN2[C@@H](CO)[C@@H](c3ccc(-c4cccc(F)c4)cc3)[C@@H]2C1 | -0.18
COCC#Cc1ccc([C@H]2[C@@H](CO)N3C(=O)CN(C(=O)Nc4ccccc4F)C[C@@H]23)cc1 | -0.28
C[C@@H]1CN([C@H](C)CO)C(=O)c2ccccc2-c2ccccc2CO[C@H]1CN(C)C(=O)Nc1ccnc(N2CCOCC2)c1 | 0.43
COCC(=O)N(C)C[C@@H]1[C@@H](c2ccc(-c3cccnc3)cc2)[C@H](CO)N1C(C)=O | 0.011
CCC(=O)N1CCCCN2[C@@H](CO)[C@@H](c3ccc(-c4cccnc4)cc3)[C@@H]2C1 | 0.016
COCC(=O)NC[C@@H]1N[C@@H](CO)[C@H]1c1ccc(C2=CCCCC2)cc1 | 1.9
CCC(=O)N(C)C[C@@H]1[C@@H](c2ccccc2)[C@H](CO)N1Cc1cccnc1 | 0.0078
CCNC(=O)[C@H]1[C@H](CO)[C@H]2Cn3c(ccc(-c4ccncc4)c3=O)[C@H]2N1Cc1cc(F)ccc1F | 2.5
CCCNC(=O)N1[C@@H](C#N)[C@H](c2ccccc2-c2ccccc2F)[C@@H]1CO | 1.2
CN(C)CC(=O)N1[C@H](C#N)[C@H](c2ccc(-c3ccccc3F)cc2)[C@H]1CO | 1.7
COc1ccc(-c2ccc([C@@H]3[C@H]4CN(C(=O)Cc5ccccn5)CC(=O)N4[C@H]3CO)cc2)cc1 | -0.28
O=C(c1cccc(F)c1)N1CC(=O)N2[C@@H](CO)[C@@H](c3ccc(-c4cccnc4)cc3)[C@@H]2C1 | 3.3
O=C(c1cnccn1)N1CC(=O)N2[C@H](CO)[C@H](c3ccc(-c4ccc(F)cc4)cc3)[C@@H]2C1 | 3.5
CCS(=O)(=O)N1CC2(CN(C(=O)Nc3c(C)noc3C)[C@H](CO)c3[nH]c4cc(OC)ccc4c32)C1 | 1
O=C(C1CC1)N1CC2(C1)[C@@H](c1ccccc1)[C@@H](CO)N2S(=O)(=O)c1ccccc1 | 0.88
Cc1cccc(-c2ccc([C@H]3[C@H](CO)N4C(=O)CN(C(=O)CN5CCOCC5)C[C@@H]34)cc2)c1 | -6.3*
O=C(Nc1ccc(F)cc1)N1C[C@@H]2N[C@H](C1)C2c1ccc(/C=C/c2ccccc2)cc1 (stereo not given in full) | 0.82
O=C(c1ccc(F)cc1)N1C[C@@H]2N[C@H](C1)C2c1ccc(-c2ccc(F)cc2)cc1 (stereo not given in full) | 3.9
Cc1ccc(-c2ccc([C@@H]3[C@@H](CO)N4C(=O)CN(C(=O)c5cccnc5)C[C@@H]34)cc2)cc1 | -3.6*
COc1cccc(C#Cc2ccc([C@H]3[C@H](C#N)N(C(=O)C4CC4)[C@H]3CO)cc2)c1 | -1.9
CC(C)C#Cc1ccc([C@H]2[C@@H](CO)N3C(=O)CN(C(=O)c4ccc5c(c4)OCO5)C[C@H]23)cc1 | -1.5
COCC(=O)N1CCCCN2[C@@H](CO)[C@H](c3ccc(-c4ccc(OC)cc4)cc3)[C@@H]2C1 | 0.91
O=C(c1ccncc1)N1CC(=O)N2[C@H](CO)[C@@H](c3ccc(C#CCC4CCCC4)cc3)[C@H]2C1 | 2.6
CNC[C@H]1OCCCC[C@H](C)Oc2ccc(NS(=O)(=O)c3ccc(F)cc3)cc2C(=O)N([C@@H](C)CO)C[C@H]1C | 0.98
O=C(c1cccnc1)N1CCCCN2[C@H](C1)[C@H](c1ccc(C#Cc3cccnc3)cc1)[C@@H]2CO | -1.5
SMILES | IDE exosite FP
O=C(Cc1cccnc1)N1CC(=O)N2[C@H](C1)[C@@H](c1ccc(-c3cccc(F)c3)cc1)[C@@H]2CO | -7*
COc1ccccc1-c1ccc([C@H]2[C@H]3CN(C(=O)NC4CCCC4)CCCCN3[C@H]2CO)cc1 | -14*
Cc1ccccc1-c1ccc([C@H]2[C@@H](CO)N3CCCCN(S(C)(=O)=O)C[C@@H]23)cc1 | -2.3
O=C(Cc1ccncc1)N1CC(=O)N2[C@H](CO)[C@H](c3ccc(-c4cccc(F)c4)cc3)[C@@H]2C1 | -1.5
Cc1cccc(-c2ccc([C@H]3[C@@H](CO)N4CCCCN(C(=O)c5ccc6c(c5)OCO6)C[C@@H]34)cc2)c1 | 3
CS(=O)(=O)N1[C@H](C#N)[C@@H](c2ccc(-c3ccccc3F)cc2)[C@@H]1CO | -3*
CCN(C[C@@H]1N[C@@H](CO)[C@H]1c1ccc(-c2cccc(F)c2)cc1)C(=O)COC | 2.6
COCC(=O)N1CC(=O)N2[C@@H](CO)[C@@H](c3ccc(Br)cc3)[C@@H]2C1 | 4
